Experimental findings from PubChem BioAssay AID434927 (Sanford-Burnham Center for Chemical Genomics, 2010) are described below.

Unmarked numbers belong to inactive results. Activity calls are given as the source filed them.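 The calls were made as follows: active = inhibition above about 23% in any of six single-dose repeats (limit read from the data); inactive = the rest.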

Chain of Intestinal-type alkaline phosphatase (Homo sapiens) (P09923 whole entry, looked up): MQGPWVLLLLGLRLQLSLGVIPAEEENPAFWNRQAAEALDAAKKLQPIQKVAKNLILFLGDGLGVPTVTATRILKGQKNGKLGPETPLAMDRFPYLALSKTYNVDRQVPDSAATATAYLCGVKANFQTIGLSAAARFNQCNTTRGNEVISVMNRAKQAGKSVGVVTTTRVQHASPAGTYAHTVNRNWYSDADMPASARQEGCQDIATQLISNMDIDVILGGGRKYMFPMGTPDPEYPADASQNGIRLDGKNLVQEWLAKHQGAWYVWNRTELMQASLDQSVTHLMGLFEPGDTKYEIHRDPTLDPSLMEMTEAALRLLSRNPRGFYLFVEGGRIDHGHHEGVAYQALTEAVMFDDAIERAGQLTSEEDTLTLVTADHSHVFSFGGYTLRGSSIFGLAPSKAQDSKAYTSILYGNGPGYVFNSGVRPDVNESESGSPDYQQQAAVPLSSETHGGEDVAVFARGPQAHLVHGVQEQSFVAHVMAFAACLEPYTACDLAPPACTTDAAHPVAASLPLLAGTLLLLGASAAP

The test has as its target Intestinal-type alkaline phosphatase (Homo sapiens) (UniProt P09923). Briefly: suppression of intestinal alkaline phosphatase activity – biochemical, luminescence, single concentration, uHTS hits, confirmation (AID 434927).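 Also: plate controls were DMSO wells with enzyme for no effect and wells lacking enzyme for full effect.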 The settings on record: purified human IAP, CDP-Star luminescence, 30 min; at 8.3 µM; stronger effect = higher value.
With `CCCn1c(/C=C/c2ccccc2)nc2ccccc21`, the inhibition was 36.8% (active).

In the case of `CN(C)c1ccc2nc3c(=O)[nH]c(=O)nc-3n(CC(O)C(O)C(O)CO)c2c1` (stereo not drawn), the inhibition is -87.3%.

Regarding `CCc1ccc(/C=N/Nc2ncnc3nc[nH]c23)cc1`, the inhibition was 33.8% (active).

`O=C1Nc2ccccc2/C1=N\N=C\c1ccc(O)c(O)c1`: the inhibition was 61.5% (active).

As to `O=C(CCNS(=O)(=O)c1ccccc1C(F)(F)F)NNC(=O)c1csc(N2CCOCC2)n1`, the inhibition is 0.0741%.

On to `N#CCN1C(=S)N=C(Nc2cccc(Cl)c2)C12CCCCC2`, for which the inhibition is -55.5%.

As for `COc1ccc(O)c(/C=N/NC(=S)NCCc2ccccc2)c1`, the inhibition was -91.2%.

`COc1ccccc1CNC(=O)CN(c1ccc(C)cc1)S(=O)(=O)c1c(C)noc1C`: the inhibition is 32.5% (active).

On to `CCCOCC(O)CC(CC)C(=O)NNC(=S)Nc1ccccc1` (stereo not drawn), for which the inhibition is -138%.

As to `Cc1nc2c3ccccc3nc(NNC(=O)CCC(=O)N3CCCC(C)C3)n2n1` (stereo not drawn), the inhibition was -41.6%.

Take `O=C(O)C1OC(Oc2c(-c3ccc(O)c(O)c3)oc3cc(O)cc(O)c3c2=O)C(O)C(O)C1O` (stereo not drawn): the inhibition was 32.1% (active).

As to `CN(CC(=O)Nc1ccccc1F)CC(=O)Nc1ccc(F)c(F)c1F`, the inhibition was 51.6% (active).

Take `CC(C)CC(=O)NC(=S)NNC(=O)c1ccc(NC(=O)C2CCCCC2)cc1`: the inhibition is 62.1% (active).

`O=c1cc(-c2ccccc2)[nH]n1-c1nc2ccccc2[nH]1`: the inhibition was -58.4%.

For the molecule `COc1cc(/C=N\NS(=O)(=O)c2ccccc2)cc(OC)c1OC`, the inhibition is 30.7% (active).

As for `Cc1cc(OCC(=O)Nc2ncn[nH]2)ccc1Cl`, the inhibition is -87%.

Turning to `O=C(NNC(=S)NC1CCCCC1)c1ccccc1Br`, the inhibition was -42.5%.

Take `Cc1nc2c3ccccc3nc(NNC(=O)CCC(=O)NCCN3CCN(c4ccccc4)CC3)n2n1`: the inhibition was -97.4%.

With `CCOc1ccc(/C=N/NC(=O)c2[nH]ncc2Br)c(O)c1`, the inhibition is -294%.

In the case of `Cc1ccccc1CNC(=O)c1ccccc1N`, the inhibition was 37.2% (active).

Turning to `COc1ccccc1N(C)S(=O)(=O)c1ccc(Cl)c(C(=O)NNC(=O)c2ccccc2O)c1`, the inhibition was 59.4% (active).

`Cc1nc(Nc2nc3c(c(=O)[nH]2)CCC3)nc2ccccc12`: the inhibition is -77.6%.

Turning to `Cc1ccc(NCc2ccc([N+](=O)[O-])s2)cc1`, the inhibition was 26.1% (active).

In the case of `O=c1c(O[C@@H]2O[C@H](CO)[C@@H](O)[C@H](O)[C@H]2O)c(-c2ccc(O)c(O)c2)oc2cc(O)cc(O)c12`, the inhibition is 48% (active).

Turning to `O=C(O)c1ccccc1C(=O)Nc1cc(-c2ccccc2)[nH]n1`, the inhibition was 61.7% (active).

Take `COc1cc(/C=C(\C#N)C(=O)c2ccc(O)c(O)c2)cc(I)c1O`: the inhibition was 40.4% (active).

`Cc1cc(C)cc(CC(Cc2nc3ccccc3[nH]2)c2nc3ccccc3[nH]2)c1` (stereo not drawn): the inhibition was -323%.

Regarding `O=C(CCCCC(=O)NNC(=O)COc1ccccc1)NNC(=O)COc1ccccc1`, the inhibition was -88.4%.

Take `CC(C)Oc1ccc(CCC(=O)NNC(=S)NCc2ccccc2)cc1`: the inhibition was 46.5% (active).

As to `COc1ccc(C2=Nc3cc(C)ccc3OC2)cc1`, the inhibition was 58.3% (active).

Turning to `CCOc1ccccc1CN1CCC(n2nccc2NC(=O)CCc2ccccc2)CC1`, the inhibition is 26.6% (active).

Turning to `COC(=O)c1ccccc1-c1c2ccc(=N)cc-2oc2cc(N)ccc12`, the inhibition was 34.6% (active).

In the case of `O=C(NN1C(=O)/C(=C/c2ccc(O)c([N+](=O)[O-])c2)SC1=S)c1ccccc1Cl`, the inhibition was 38.9% (active).

The inhibition is the relative decrease from the control value, in per cent.
